# Data taken from paper PMC8384837, “Expanding the binding specificity for RNA recognition by a PUF domain”.
# Legend:
# Assay in all cases: yeast three-hybrid, YBZ-1, SC-Leu-His + 0.5 mM 3-AT, 4 days
# Conditions in all cases: tags: N-Gal4 AD-HA kept; label: inside an RPR1-promoter hybrid RNA with tandem MS2 sites; ssRNA
# PUM1 PUF domain R4-MRG = PUM1 PUF domain R4-MRG (Homo sapiens, UniProt Q14671 828-1176, N971M;H972R;Q975G)
# Method in brief: (§1)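 A centromeric plasmid in strain YBZ-1 co-expressed Pumilio-1 PUF domain libraries, randomized at the three base-contacting residues of each repeat, with matching RNA elements; the strain carries a LexA–MS2 coat fusion and a HIS3 reporter. After four days on SC-Leu (input) or SC-Leu-His + 0.5 mM 3-AT (selection), the repeat regions were PCR-amplified and Illumina-sequenced. The interaction score is the log change in variant frequency from input to selection, using log2 and a pseudocount of 1 where absent.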
# PUM1 PUF domain R4-RYP = PUM1 PUF domain R4-RYP (Homo sapiens, UniProt Q14671 828-1176, N971R;H972Y;Q975P)
# Chain of PUM1 PUF domain R4-RYP (Q14671 828-1176 N971R/H972Y/Q975P): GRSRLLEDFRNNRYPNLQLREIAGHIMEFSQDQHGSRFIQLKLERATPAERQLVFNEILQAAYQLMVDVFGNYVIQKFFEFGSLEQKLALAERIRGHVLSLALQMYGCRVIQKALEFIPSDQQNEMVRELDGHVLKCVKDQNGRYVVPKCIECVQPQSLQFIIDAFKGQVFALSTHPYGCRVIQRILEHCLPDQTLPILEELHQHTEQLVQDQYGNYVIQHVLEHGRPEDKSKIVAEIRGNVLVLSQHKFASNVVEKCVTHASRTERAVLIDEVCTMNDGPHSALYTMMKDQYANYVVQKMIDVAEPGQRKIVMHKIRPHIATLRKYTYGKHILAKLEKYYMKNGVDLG
# Method in brief: as §1
# PUM1 PUF domain R4-SNQ = PUM1 PUF domain R4-SNQ (Homo sapiens, UniProt Q14671 828-1176, N971S;H972N)
# Chain of PUM1 PUF domain R4-SNQ (Q14671 828-1176 N971S/H972N): as the sequence (Q14671 828-1176 N971R/H972Y/Q975P) above, with R144S, Y145N, P148Q counted along it
# Method in brief: as §1
# PUM1 PUF domain R4-SPG = PUM1 PUF domain R4-SPG (Homo sapiens, UniProt Q14671 828-1176, N971S;H972P;Q975G)
# Chain of PUM1 PUF domain R4-SPG (Q14671 828-1176 N971S/H972P/Q975G): as the sequence (Q14671 828-1176 N971R/H972Y/Q975P) above, with R144S, Y145P, P148G counted along it
# Method in brief: as §1
# PUM1 PUF domain R5-VNR = PUM1 PUF domain R5-VNR (Homo sapiens, UniProt Q14671 828-1176, C1007V;R1008N;Q1011R)
# Method in brief: as §1
# PUM1 PUF domain R3-LSA = PUM1 PUF domain R3-LSA (Homo sapiens, UniProt Q14671 828-1176, C935L;R936S;Q939A)
# Chain of PUM1 PUF domain R3-LSA (Q14671 828-1176 C935L/R936S/Q939A): as the sequence (Q14671 828-1176 N971R/H972Y/Q975P) above, with C108L, R109S, Q112A, R144N, Y145H, P148Q counted along it
# Method in brief: as §1
# PUM1 PUF domain R3-RTM = PUM1 PUF domain R3-RTM (Homo sapiens, UniProt Q14671 828-1176, C935R;R936T;Q939M)
# Method in brief: as §1
# PUM1 PUF domain R3-EWA = PUM1 PUF domain R3-EWA (Homo sapiens, UniProt Q14671 828-1176, C935E;R936W;Q939A)
# Chain of PUM1 PUF domain R3-EWA (Q14671 828-1176 C935E/R936W/Q939A): as the sequence (Q14671 828-1176 N971R/H972Y/Q975P) above, with C108E, R109W, Q112A, R144N, Y145H, P148Q counted along it
# Method in brief: as §1
# PUM1 PUF domain R1-GFE = PUM1 PUF domain R1-GFE (Homo sapiens, UniProt Q14671 828-1176, S863G;R864F;Q867E)
# Method in brief: as §1
# PUM1 PUF domain R8-KKK = PUM1 PUF domain R8-KKK (Homo sapiens, UniProt Q14671 828-1176, N1122K;Y1123K;Q1126K)
# Chain of PUM1 PUF domain R8-KKK (Q14671 828-1176 N1122K/Y1123K/Q1126K): as the sequence (Q14671 828-1176 N971R/H972Y/Q975P) above, with R144N, Y145H, P148Q, N295K, Y296K, Q299K counted along it
# Method in brief: as §1
# PUM1 PUF domain R8-KWF = PUM1 PUF domain R8-KWF (Homo sapiens, UniProt Q14671 828-1176, N1122K;Y1123W;Q1126F)
# Method in brief: as §1
# PUM1 PUF domain R8-PYF = PUM1 PUF domain R8-PYF (Homo sapiens, UniProt Q14671 828-1176, N1122P;Q1126F)
# Method in brief: as §1
# PUM1 PUF domain R4-ARR = PUM1 PUF domain R4-ARR (Homo sapiens, UniProt Q14671 828-1176, N971A;H972R;Q975R)
# Chain of PUM1 PUF domain R4-ARR (Q14671 828-1176 N971A/H972R/Q975R): as the sequence (Q14671 828-1176 N971R/H972Y/Q975P) above, with R144A, Y145R, P148R counted along it
# Method in brief: as §1
# PUM1 PUF domain R4-DFC = PUM1 PUF domain R4-DFC (Homo sapiens, UniProt Q14671 828-1176, N971D;H972F;Q975C)
# Chain of PUM1 PUF domain R4-DFC (Q14671 828-1176 N971D/H972F/Q975C): as the sequence (Q14671 828-1176 N971R/H972Y/Q975P) above, with R144D, Y145F, P148C counted along it
# Method in brief: as §1
# PUM1 PUF domain R5-PHS = PUM1 PUF domain R5-PHS (Homo sapiens, UniProt Q14671 828-1176, C1007P;R1008H;Q1011S)
# Method in brief: as §1
# PUM1 PUF domain R3-VRY = PUM1 PUF domain R3-VRY (Homo sapiens, UniProt Q14671 828-1176, C935V;Q939Y)
# Chain of PUM1 PUF domain R3-VRY (Q14671 828-1176 C935V/Q939Y): as the sequence (Q14671 828-1176 N971R/H972Y/Q975P) above, with C108V, Q112Y, R144N, Y145H, P148Q counted along it
# Method in brief: as §1
# PUM1 PUF domain R8-KWS = PUM1 PUF domain R8-KWS (Homo sapiens, UniProt Q14671 828-1176, N1122K;Y1123W;Q1126S)
# Chain of PUM1 PUF domain R8-KWS (Q14671 828-1176 N1122K/Y1123W/Q1126S): as the sequence (Q14671 828-1176 N971R/H972Y/Q975P) above, with R144N, Y145H, P148Q, N295K, Y296W, Q299S counted along it
# Method in brief: as §1
# PUM1 PUF domain R5-THL = PUM1 PUF domain R5-THL (Homo sapiens, UniProt Q14671 828-1176, C1007T;R1008H;Q1011L)
# Chain of PUM1 PUF domain R5-THL (Q14671 828-1176 C1007T/R1008H/Q1011L): as the sequence (Q14671 828-1176 N971R/H972Y/Q975P) above, with R144N, Y145H, P148Q, C180T, R181H, Q184L counted along it
# Method in brief: as §1
# PUM1 PUF domain R6-FRV = target: T1, PUM1 PUF domain R6-FRV (Homo sapiens, UniProt Q14671 828-1176, N1043F;Y1044R;Q1047V)
# T1 sequence: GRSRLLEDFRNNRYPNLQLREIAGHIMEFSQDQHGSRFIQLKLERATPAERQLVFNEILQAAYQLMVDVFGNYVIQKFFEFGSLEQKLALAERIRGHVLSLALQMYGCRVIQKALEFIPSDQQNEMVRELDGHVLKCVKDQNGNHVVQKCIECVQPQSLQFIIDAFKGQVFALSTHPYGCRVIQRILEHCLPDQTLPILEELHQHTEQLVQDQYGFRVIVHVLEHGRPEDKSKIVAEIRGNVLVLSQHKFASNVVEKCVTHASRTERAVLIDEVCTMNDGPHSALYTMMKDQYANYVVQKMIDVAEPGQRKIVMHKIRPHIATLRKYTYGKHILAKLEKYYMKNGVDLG
# Method in brief: as §1
# PUM1 PUF domain R5-GQC = PUM1 PUF domain R5-GQC (Homo sapiens, UniProt Q14671 828-1176, C1007G;R1008Q;Q1011C)
# Method in brief: as §1
# Chain of PUM1 PUF domain R4-MRG (Q14671 828-1176 N971M/H972R/Q975G): as the sequence (Q14671 828-1176 N971R/H972Y/Q975P) above, with R144M, Y145R, P148G counted along it
sequence,measurement,setting,value
GGCUAGAACUAGUGGAUCCCCCGGCGCCCGGCGGCUCGAGCCCGGGUAAGUGUAUAUAGUCUGCAUGCCGCCGGGCGCCAUGCCUGCAGGUCGACUCUAGAAAACAUG,binding signal,PUM1 PUF domain R4-MRG,1.61 log2 enrichment (interaction score)
same,binding signal,PUM1 PUF domain R4-RYP,2.78 log2 enrichment (interaction score)
same,binding signal,PUM1 PUF domain R4-SNQ,4.52 log2 enrichment (interaction score)
same,binding signal,PUM1 PUF domain R4-SPG,3.58 log2 enrichment (interaction score)
GGCUAGAACUAGUGGAUCCCCCGGCGCCCGGCGGCUCGAGCCCGGGUAAGUGUUAAUAGUCUGCAUGCCGCCGGGCGCCAUGCCUGCAGGUCGACUCUAGAAAACAUG,binding signal,PUM1 PUF domain R5-VNR,2.69 log2 enrichment (interaction score)
GGCUAGAACUAGUGGAUCCCCCGGCGCCCGGCGGCUCGAGCCCGGGUAAGUGUAAUUAGUCUGCAUGCCGCCGGGCGCCAUGCCUGCAGGUCGACUCUAGAAAACAUG,binding signal,PUM1 PUF domain R3-LSA,2.8 log2 enrichment (interaction score)
same,binding signal,PUM1 PUF domain R3-RTM,2.52 log2 enrichment (interaction score)
same,binding signal,PUM1 PUF domain R3-EWA,4.15 log2 enrichment (interaction score)
GGCUAGAACUAGUGGAUCCCCCGGCGCCCGGCGGCUCGAGCCCGGGUAAGUGUAAAUUGUCUGCAUGCCGCCGGGCGCCAUGCCUGCAGGUCGACUCUAGAAAACAUG,binding signal,PUM1 PUF domain R1-GFE,0.52 log2 enrichment (interaction score)
GGCUAGAACUAGUGGAUCCCCCGGCGCCCGGCGGCUCGAGCCCGGGUAAGCGUAAAUAGUCUGCAUGCCGCCGGGCGCCAUGCCUGCAGGUCGACUCUAGAAAACAUG,binding signal,PUM1 PUF domain R8-KKK,3.81 log2 enrichment (interaction score)
same,binding signal,PUM1 PUF domain R8-KWF,4.32 log2 enrichment (interaction score)
same,binding signal,PUM1 PUF domain R8-PYF,5.02 log2 enrichment (interaction score)
GGCUAGAACUAGUGGAUCCCCCGGCGCCCGGCGGCUCGAGCCCGGGUAAGUGUACAUAGUCUGCAUGCCGCCGGGCGCCAUGCCUGCAGGUCGACUCUAGAAAACAUG,binding signal,PUM1 PUF domain R4-MRG,1.34 log2 enrichment (interaction score)
same,binding signal,PUM1 PUF domain R4-ARR,2.99 log2 enrichment (interaction score)
same,binding signal,PUM1 PUF domain R4-DFC,5.67 log2 enrichment (interaction score)
same,binding signal,PUM1 PUF domain R4-SPG,2.11 log2 enrichment (interaction score)
GGCUAGAACUAGUGGAUCCCCCGGCGCCCGGCGGCUCGAGCCCGGGUAAGUGUGAAUAGUCUGCAUGCCGCCGGGCGCCAUGCCUGCAGGUCGACUCUAGAAAACAUG,binding signal,PUM1 PUF domain R5-PHS,2.78 log2 enrichment (interaction score)
GGCUAGAACUAGUGGAUCCCCCGGCGCCCGGCGGCUCGAGCCCGGGUAAGUGUAAAUGGUCUGCAUGCCGCCGGGCGCCAUGCCUGCAGGUCGACUCUAGAAAACAUG,binding signal,PUM1 PUF domain R1-GFE,4.79 log2 enrichment (interaction score)
GGCUAGAACUAGUGGAUCCCCCGGCGCCCGGCGGCUCGAGCCCGGGUAAGUGUAAGUAGUCUGCAUGCCGCCGGGCGCCAUGCCUGCAGGUCGACUCUAGAAAACAUG,binding signal,PUM1 PUF domain R3-LSA,4.84 log2 enrichment (interaction score)
same,binding signal,PUM1 PUF domain R3-EWA,4.37 log2 enrichment (interaction score)
GGCUAGAACUAGUGGAUCCCCCGGCGCCCGGCGGCUCGAGCCCGGGUAAGUGUAAAUAGUCUGCAUGCCGCCGGGCGCCAUGCCUGCAGGUCGACUCUAGAAAACAUG,binding signal,PUM1 PUF domain R4-MRG,2.56 log2 enrichment (interaction score)
same,binding signal,PUM1 PUF domain R4-RYP,5.03 log2 enrichment (interaction score)
same,binding signal,PUM1 PUF domain R3-VRY,4.24 log2 enrichment (interaction score)
same,binding signal,PUM1 PUF domain R8-KWS,3.68 log2 enrichment (interaction score)
same,binding signal,PUM1 PUF domain R5-THL,4.39 log2 enrichment (interaction score)
same,binding signal,PUM1 PUF domain R4-SPG,4.58 log2 enrichment (interaction score)
same,binding signal,PUM1 PUF domain R6-FRV,2.7 log2 enrichment (interaction score)
same,binding signal,PUM1 PUF domain R3-EWA,4.04 log2 enrichment (interaction score)
same,binding signal,PUM1 PUF domain R5-GQC,3.41 log2 enrichment (interaction score)
